According to PubChem BioAssay (NCATS):
Where “and” joins values, the source holds several entries; their conditions need not be identical. Identical values can stand only once. Results filed as inconclusive are left out. Where a call stands in place of a potency, no number is given. Some structures have more than one record in an assay (separate samples or runs), and their calls can disagree. Calls of active or inactive are those of the source. The call rests on the fitted dose curve; in most records, active means well fitted curve in the direction sought with a large enough effect; inconclusive means small, poorly fitted or top-dose-only effect, or another doubt; inactive means no such curve, though single readings can be large; an effect the other way counts as inactive or inconclusive.

What was measured:
[1] = Primary qHTS for inhibitors of nuclear receptor binding SET domain protein 2 (NSD2) in an isogenic RCH-ACV NSD2 p.E1099K mutant (9B) (AID 1645876); settings: RCH-ACV NSD2 E1099K (9B) viability, CellTiter-Glo, 72 h; series mostly up to 44.9 µM; further: nearly all actives have a fitted effect of over 70% in size; further: potency means the concentration at half of the fitted maximal effect
[2] = Primary qHTS for inhibitors of nuclear receptor binding SET domain protein 2 (NSD2) in an RCH-ACV wild type WT cells (2C) (AID 1645877); settings: RCH-ACV (leukaemia line) NSD2 WT (2C) viability, CellTiter-Glo, 72 h; series mostly up to 44.9 µM; further: nearly all actives have a fitted effect of over 70% in size; further: potency means the concentration at half of the fitted maximal effect
[3] = target: Catechol O-methyltransferase (Homo sapiens) (UniProt P21964); assay: Confirmatory Screen for Target Class Profiling of Small Molecule Inhibitors of Methyltransferases (AID 1745852); settings: MTase-Glo luminescence, SAH detection, recombinant enzyme; measured here: COMT max response; stronger effect = lower value
[4] = target: Guanidinoacetate N-methyltransferase (Homo sapiens) (UniProt Q14353); assay: as above; settings: MTase-Glo luminescence, SAH detection, recombinant enzyme; activity change, negative = inhibition: at 57.3 µM (top of the series)
[5] = target: Nicotinamide N-methyltransferase (Homo sapiens) (UniProt P40261); assay: as above; settings: MTase-Glo luminescence, SAH detection, recombinant enzyme; measured here: NNMT max response; stronger effect = lower value
[6] = target: Phenylethanolamine N-methyltransferase (Homo sapiens) (UniProt P11086); assay: as above; settings: MTase-Glo luminescence, SAH detection, recombinant enzyme; measured here: PNMT max response; stronger effect = lower value
Phenylethanolamine N-methyltransferase (Homo sapiens), sequence (P11086 whole entry, looked up): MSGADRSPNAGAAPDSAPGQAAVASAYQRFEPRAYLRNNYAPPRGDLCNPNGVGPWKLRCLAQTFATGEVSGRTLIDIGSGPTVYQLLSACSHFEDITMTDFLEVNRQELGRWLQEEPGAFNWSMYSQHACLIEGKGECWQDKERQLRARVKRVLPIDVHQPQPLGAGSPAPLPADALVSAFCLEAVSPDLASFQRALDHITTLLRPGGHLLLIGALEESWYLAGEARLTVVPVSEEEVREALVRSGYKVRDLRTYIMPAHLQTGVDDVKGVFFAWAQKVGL

Catechol O-methyltransferase (Homo sapiens), sequence (P21964 whole entry, looked up): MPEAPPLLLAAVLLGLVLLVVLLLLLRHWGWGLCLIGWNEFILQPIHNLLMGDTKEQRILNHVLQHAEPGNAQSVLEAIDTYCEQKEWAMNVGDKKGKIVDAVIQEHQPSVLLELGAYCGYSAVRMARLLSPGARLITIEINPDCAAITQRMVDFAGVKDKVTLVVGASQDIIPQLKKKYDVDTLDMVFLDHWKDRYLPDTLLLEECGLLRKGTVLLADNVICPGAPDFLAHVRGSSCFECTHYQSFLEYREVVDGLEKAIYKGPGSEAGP
Nicotinamide N-methyltransferase (Homo sapiens), sequence (P40261 whole entry, looked up): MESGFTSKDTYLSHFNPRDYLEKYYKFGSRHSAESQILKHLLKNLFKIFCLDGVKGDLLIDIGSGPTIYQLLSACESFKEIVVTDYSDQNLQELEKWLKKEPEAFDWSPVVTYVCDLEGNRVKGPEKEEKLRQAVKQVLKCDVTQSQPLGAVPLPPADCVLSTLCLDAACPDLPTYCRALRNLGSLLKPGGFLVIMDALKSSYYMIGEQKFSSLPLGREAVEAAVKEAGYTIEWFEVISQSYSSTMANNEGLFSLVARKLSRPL

## CCN(CC)CCn1c(=O)c(Cc2ccc(OC)cc2)nc2ccccc21
[1]
  Potency: inactive
[2]
  Potency: inactive

## Cc1nnc(C(=O)NC(C)(C)c2nc(C(=O)NCc3ccc(F)cc3)c(O)c(=O)n2C)o1
[1]
  Potency: inactive
[2]
  Potency: inactive

## COc1cc(NS(=O)(=O)c2ccc(N)cc2)nc(OC)n1
[1]
  Potency: inactive
[2]
  Potency: inactive

## CC1(C)[C@H](C(=O)O)N2C(=O)C[C@H]2S1(=O)=O
[1]
  Potency: inactive
[2]
  Potency: inactive

## CCOC(=O)c1ccc(C#Cc2ccc3c(c2)C(C)(C)CCS3)nc1
[1]
  Potency: inactive
[2]
  Potency: inactive

## O=c1cc(O)c(Cl)c[nH]1
[1]
  Potency: inactive
[2]
  Potency: inactive

## COc1ccccc1OCC(O)COC(N)=O (centres undefined)
[1]
  Potency: inactive
[2]
  Potency: inactive

## CCOC(=O)[C@H](CCc1ccccc1)N[C@H]1CS[C@H](c2cccs2)CN(CC(=O)O)C1=O
[1]
  Potency: inactive
[2]
  Potency: inactive

## CCc1c2c(nc3ccc(OC(=O)N4CCC(N5CCCCC5)CC4)cc13)-c1cc3c(c(=O)n1C2)COC(=O)[C@]3(O)CC
[1]
  Potency: 750 nM (active) and 235 nM (active)
[2]
  Potency: 596 nM (active) and 118 nM (active)

## CC(C)(C#N)c1cc(Cn2cncn2)cc(C(C)(C)C#N)c1
[1]
  Potency: inactive
[2]
  Potency: inactive

## O=C(O)C1CCCN(CCC=C(c2ccccc2)c2ccccc2)C1 (centres undefined)
[1]
  Potency: inactive
[2]
  Potency: inactive

## CCOC(=O)c1ccc(OC(=O)CCCCCN=C(N)N)cc1
[1]
  Potency: inactive
[2]
  Potency: 23.5 µM (active)

## CCCCc1oc2ccc(NS(C)(=O)=O)cc2c1C(=O)c1ccc(OCCCN(CCCC)CCCC)cc1
[1]
  Potency: 2.99 µM (active) and 11.5 µM (active) and 5.9 µM (active)
[2]
  Potency: 2.99 µM (active) and 9.16 µM (active) and 6.61 µM (active)

## COC(c1ccccc1)(c1ccccc1)[C@H](Oc1nc(C)cc(C)n1)C(=O)O
[1]
  Potency: inactive
[2]
  Potency: inactive

## COc1ccc2cc3[n+](cc2c1OC)CCc1cc2c(cc1-3)OCO2
[1]
  Potency: 11.9 µM (active) and 5.9 µM (active)
[2]
  Potency: 11.9 µM (active) and 3.32 µM (active)

## CC(=O)CC(c1ccccc1)c1c(O)c2ccccc2oc1=O (centres undefined)
[1]
  Potency: inactive
[2]
  Potency: inactive

## COc1cc2nc(N3CCCN(C)CC3)nc(NC3CCN(Cc4ccccc4)CC3)c2cc1OC
[1]
  Potency: 4.17 µM (active)
[2]
  Potency: 2.63 µM (active)

## Cc1cccc(Nc2ccncc2S(=O)(=O)NC(=O)NC(C)C)c1
[1]
  Potency: inactive
[2]
  Potency: inactive

## OC(Cn1cncn1)(Cn1cncn1)c1ccc(F)cc1F
[1]
  Potency: inactive
[2]
  Potency: inactive

## CCc1cc(C(N)=S)ccn1
[1]
  Potency: inactive
[2]
  Potency: inactive

## CN(Cc1cc(Br)cc(Br)c1N)C1CCCCC1
[1]
  Potency: inactive
[2]
  Potency: inactive

## COc1nc(N)nc2c1ncn2[C@@H]1O[C@H](CO)[C@@H](O)[C@@H]1O
[1]
  Potency: 5.31 µM (active)
[2]
  Potency: 6.68 µM (active)

## CC(C)OC(=O)OCOP(=O)(CO[C@H](C)Cn1cnc2c(N)ncnc21)OCOC(=O)OC(C)C
[1]
  Potency: inactive
[2]
  Potency: inactive

## COc1cccc(N(C)C(=S)Oc2ccc3c(c2)CCCC3)n1
[1]
  Potency: inactive
[2]
  Potency: inactive

## COC(=O)Nc1nc2ccc(C(=O)c3ccccc3)cc2[nH]1
[1]
  Potency: 211 nM (active) and 417 nM (active)
[2]
  Potency: 106 nM (active) and 372 nM (active)

## CCOC(=O)[C@H](CCc1ccccc1)N[C@H]1CCc2ccccc2N(CC(=O)O)C1=O
[1]
  Potency: inactive
[2]
  Potency: inactive

## CC1=NN(c2ccccc2)C(=O)C1
[1]
  Potency: inactive
[2]
  Potency: inactive

## CNNCc1ccc(C(=O)NC(C)C)cc1
[1]
  Potency: inactive
[2]
  Potency: inactive

## O=C(O)c1cc(=O)[nH]c(=O)[nH]1
[1]
  Potency: inactive
[2]
  Potency: inactive

## CN(C)c1ccc(C(=C2C=CC(=[N+](C)C)C=C2)c2ccc(N(C)C)cc2)cc1
[1]
  Potency: 33.5 nM (active) and 296 nM (active)
[2]
  Potency: 42.2 nM (active) and 263 nM (active)

## CCN[C@H]1C[C@H](C)S(=O)(=O)c2sc(S(N)(=O)=O)cc21
[1]
  Potency: inactive
[2]
  Potency: inactive

## N=C(N)c1ccc(OCCCCCOc2ccc(C(=N)N)cc2)cc1
[1]
  Potency: 4.73 µM (active) and 3.72 µM (active)
[2]
  Potency: 4.22 µM (active) and 4.68 µM (active)

## COc1cc2c(Nc3ccc(Br)cc3F)ncnc2cc1OCC1CCN(C)CC1
[1]
  Potency: inactive and 3.65 µM (active) and 13.2 µM (active)
[2]
  Potency: 5.15 µM (active) and 16.6 µM (active)
[3]
  activity: -17.2%
[4]
  activity change, negative = inhibition: -2.94%
[5]
  activity: -14.2%
[6]
  activity: -14.3%

## S=P(N1CC1)(N1CC1)N1CC1
[1]
  Potency: inactive
[2]
  Potency: inactive

## CCCN[C@H]1CCc2nc(N)sc2C1
[1]
  Potency: inactive
[2]
  Potency: inactive
